HCMV antiviral: qHTS Assay for inhibitors of the human cytomegalovirus (HCMV); HFF cells, HCMV-luciferase reporter, 72 h; hits give low values; activity change, negative = inhibition, % at 57.5 µM; hit rate 4.5% among 410,000; AID 1259415, 2018; in the data active = activity change below about -60%; inconclusive = no clear call, values can overlap the other calls; inactive = above about -39%; also: % is scaled to controls: 0 for no effect and ±100 for the full control effect
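Cell-based, HFFs, 1000 cells/well, 16 h 37C; cpds in DMSO + HCMV-luc, MOI 1 PFU/cell; 72 h 37C; OneGlo luminescence after 5 min RT; norm. to buffer vs Salinomycin 10uM.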
Pf growth 96h: Primary qHTS for delayed death inhibitors of the malarial parasite plastid, 96 hour incubation; P. falciparum luciferase reporter growth, 96 h; Potency, µM (highest dose often 28.7 µM), for the others: at the highest dose activity change, negative = inhibition, actives largely listed as inhibitors; hit rate 6.9% among 320,000; also: potency is read from the fitted curve at half-maximal effect; % is scaled to controls: 0 for no effect and ±100 for the full control effect
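Plates of compound plus infected erythrocytes (2% hematocrit, 0.05% parasitemia final) incubate 96 hours, 37 C, 5% CO2. Detection reagent added; reduced luminescence from the parasites' luciferase reporter flags inhibition.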
Pf growth 48h: Primary qHTS for delayed death inhibitors of the malarial parasite plastid, 48 hour incubation; hit rate 5.9% among 310,000; P. falciparum luciferase growth in erythrocytes, 48 h; Potency, µM (highest dose often 28.7 µM), without a hit: top-dose activity change, negative = inhibition, most hits filed as inhibitors; also: potency is read from the fitted curve at half-maximal effect; % is scaled to controls: 0 for no effect and ±100 for the full control effect
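Erythrocytes infected with P. falciparum carrying an integrated firefly luciferase reporter (2% hematocrit, 0.1% parasitemia final) were exposed to compounds in RPMI 1640 with 0.5% Albumax at 37 C, 5% CO2. Growth inhibition was scored as reduced luminescence.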
Cycloheximide cs: Cycloheximide Counterscreen for Small Molecule Inhibitors of Shiga Toxin | cell reporter, cycloheximide protein synthesis inhibition counterscreen | max response, % | hit rate 12% among 300,000 | AID 2314, 2010; in the data active = max response mostly above about 13%, no sharp cut-off; inactive = mostly below about 14%; also: read at 38.3 µM for the half of the compounds with a filed dose; 0% is about no effect
Shiga inhibitor: A qHTS for Small Molecule Inhibitors of Shiga Toxin | AID 2315, 2010 | hit rate 9.2% among 290,000 | inhibition, % at 38.7 µM | Vero cells, Shiga toxin protein synthesis inhibition reporter; in the data active = inhibition mostly above about 28%, no sharp cut-off; inactive = mostly below about 43%; also: 0% is about no effect
Active calls of the source: *; ? = inconclusive; nt = not tested or not shown; + = active, no number; [ ] = another dose, or the depositor's remark. This is a sample that favours compounds with a hit; in the whole collection about 20% have one here. Unless noted, calls follow the shape of the dose curve; as a rule, active = well fitted inhibition curve with a large enough effect; inconclusive = small, poorly fitted or top-dose-only effect, or another doubt; inactive = no such curve, though single readings can be large or run the other way.

SMILES | HCMV antiviral | Pf growth 96h | Pf growth 48h | Cycloheximide cs | Shiga inhibitor
CCOc1ccc(Nc2nc(N)c(C(=O)c3ccccc3Cl)s2)cc1 | -90* | nt | nt | nt | nt
CCc1cccc(NC2c3ccccc3C(=O)N2c2cccnc2)c1 (centres undefined) | 28 | 57% | ? | -4 | -2
CCN(CC)c1ccc(/C=N/NC(=O)C2CC2)cc1 | 15 | 1% | ? | 48* | 80*
COC(=O)c1c(-c2cccs2)csc1NC(=O)c1ccc(C(C)(C)C)cc1 | -12 | nt | nt | nt | nt
CC1OC(c2ccccc2)OC2COC(c3ccccc3)OC12 (centres undefined) | -6 | nt | nt | nt | nt
CCOC(=O)CNC(=O)CC(c1cc(OC)c(OC)c(OC)c1)N1Cc2ccccc2C1=O (centres undefined) | 21 | nt | nt | nt | nt
CCCCNC(=O)c1oc2ccc(S(=O)(=O)N3CCCC3)cc2c1C | 6 | ? | ? | -3 | -10
CCc1ccc(NC(=O)Cn2c(=O)ccc3cc(S(=O)(=O)N4CCCC4)ccc32)cc1 | 17 | nt | nt | nt | nt
CCOC(=O)c1ccc(NS(=O)(=O)c2cc3c4c(c2)CCN4C(=O)CC3)cc1 | -81* | 7% | ? | nt | nt
Cc1ccc2cc(C#N)c(N3CCCN(C(=O)C4CCCO4)CC3)nc2c1 (centres undefined) | 17 | ? | 2.9µM* | -3 | 0
N=C1/C(=C/c2ccc(OCc3ccccc3)cc2)C(=O)N=C2SC(CC(=O)N3CCOCC3)=NN12 | -30 | 50% | 25% | 15* | 32
N#CC1C=Cc2c(ccc3ccccc23)N1C(=O)c1ccccc1 (centres undefined) | -83* | nt | nt | nt | nt
O=C(N/N=C/c1cccs1)C1COc2ccccc2O1 (centres undefined) | -10 | -2% | nt | 6 | 31
O=C(Nc1nc(-c2cccs2)cs1)C1=COCCO1 | 49 | 446% | 115% | 40* | 68*
CCOC(=O)C1CCCN(C(=O)c2ccc3c(c2)N(Cc2ccccc2F)C(=O)c2ccccc2S3=O)C1 (centres undefined) | 11 | nt | nt | nt | nt
COc1ccc(-n2ncc(C(=O)NCCCN3CCCCC3)c2C2CCN(C(=O)OC(C)(C)C)CC2)cc1 | + | nt | nt | nt | nt
Cc1cc(N/N=C/c2ccc3c(c2)OCO3)nc2ccccc12 | 55 | 4.7µM* | ? | 47* | 79*
COc1ccc(-c2cc3ccc(OC(C)C(=O)O)cc3oc2=O)cc1 (centres undefined) | 25 | ? | 144% | 13* | 30
CN(Cc1ccccc1)C(=O)c1ccc(Nc2nc(C(N)Cc3ccc(C(F)(F)F)cc3)cs2)nc1 (centres undefined) | -98* | nt | nt | nt | nt
Cc1c(C)n(CC(O)CN2CCCCCC2)c2ccccc12 (centres undefined) | 44 | 185% | ? | 0 | -3
CS(=O)(=O)N(Cc1ccccc1)c1ccc(C(=O)N2CCN(c3cccc(Cl)c3)CC2)cc1 | -29 | nt | ? | 22* | 42
Cc1noc(C)c1-c1ccc2ncnc(NCc3ccco3)c2c1 | nt | nt | nt | 3 | -5
Cn1cnnc1SCC(=O)Nc1ccc2nc(SCc3ccccc3)sc2c1 | -9 | 195% | nt | 90* | 101*
COc1ccc(C(=O)N2CCN(c3nc4cc(C)ccc4cc3C#N)CC2)c(OC)c1 | -21 | -3% | 2.1µM* | -3 | 6
COCCCNC(=O)CN(c1cc(Cl)ccc1OC)S(C)(=O)=O | -8 | 2% | 7% | -4 | 28
SMILES | HCMV antiviral | Pf growth 96h | Pf growth 48h | Cycloheximide cs | Shiga inhibitor
CC(=O)c1cccc(NC(=O)c2ccco2)c1 | -23 | 92% | 24% | 1 | 39
Cc1ccc(NC(=O)c2ccoc2C)cc1C | 38 | 30% | 109% | 40* | 107*
Cc1cc(-c2nnc(-c3cccc(C(F)(F)F)c3)o2)no1 | ? | 150% | 137% | 44* | 77*
COc1ccc(Cn2c(C(C)C)nc3sc4ccccc4c(=O)c3c2=O)cc1 | -18 | ? | ? | -2 | 21
c1coc(CNc2nc(-c3cccs3)cs2)c1 | -8 | 4% | ? | 33* | 90*
Cc1ccc(C(=O)N(Cc2ccco2)c2ccccn2)cc1 | 36 | nt | nt | nt | nt
COc1cc(C2NC(=O)NC(C)=C2C(=O)OC2CCCC(C)C2)ccc1O (centres undefined) | -37 | nt | 10µM* | -3 | -9
CCNc1nc(NC(C)(C)C)nc(Oc2ccc(=O)n(-c3ccccc3)n2)n1 | ? | 24% | 4%[5.75 µM] | 5 | 1
O=C(COC(=O)CCc1nc2ccccc2s1)Nc1ncc(Cl)cc1Cl | 24 | -19% | 8% | -2 | 13
Cc1cccc(N2CCN(C(=O)n3ccnc3)CC2)c1C | -1 | 12µM* | ? | -1 | 19
COCCN1CCN(c2nc(C(=O)Nc3ccc(F)c(Cl)c3)cs2)C1=O | -18 | nt | nt | nt | nt
Cc1ccc(Cl)cc1N1CCN(C(=O)c2cnc(N3CCOCC3)c3ccccc23)CC1 | -36 | nt | nt | nt | nt
O=C(NCCNc1ccc([N+](=O)[O-])cc1)c1cccc(Br)c1 | -20 | -17% | -7% | -3 | -10
O=c1[nH]c2ccccc2n1C1CCCCC1 | 10 | -7% | nt | -1 | -27
O=C(O)/C=C/C(=O)Nc1ccc(Oc2ncnc3cc(Cl)ccc23)nc1 | nt | 46% | 40% | 26* | 58*
CCc1sc(C(=O)Nc2cccc(C(C)=O)c2)cc1C | -6 | 72% | 75% | 28* | 16
Cc1c(CNC2CCC(C)CC2)c(C(=O)O)c(C)n1Cc1ccc(Cl)cc1 (centres undefined) | -13 | nt | nt | nt | nt
Cc1cccc(CNC(=O)Cc2csc3ccccc23)c1 | 40 | nt | nt | 63* | 75*
Cn1c(=O)c2c(ncn2CC(=O)OCC(=O)Nc2cccc(C#N)c2)n(C)c1=O | -1 | nt | nt | nt | nt
CCn1c(=O)c(C(=O)NCCCc2ccccc2)c(O)c2ccccc21 | -19 | ? | 5% | -3 | -9

Screening data as filed in PubChem.
